Measured values taken from PubChem BioAssay.
Calls of active or inactive are those of the source. Unless noted, no rule for the calls is given here.

How the values were obtained:
[1] = HepG2 liver cancer cell viability effects, profiling panel, resazurin fluorescence, 24 h, PK04 Diversity Set (AID 1172); details: higher = more signal
[2] = basal S. cerevisiae growth modulation, no modifier, primary screen, OD600, strain BY4716, 24 h, basal condition (AID 1173); details: OD600, 24 h, higher = more signal, called active from +8 up or from −8 down
[3] = MM1S myeloma cell viability, profiling panel, resazurin fluorescence, basal, 24 h, PK04 Diversity Set (AID 1174); details: higher = more signal, called active from +8 up or from −8 down;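 also: MM1S multiple myeloma cell line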
[4] = target: Dihydroorotate dehydrogenase (quinone), mitochondrial (Plasmodium falciparum (isolate 3D7)) (UniProt Q08210); assay: PfDHODH enzyme inhibitors, primary screen, biochemical, C-terminal His tag, absorbance 600 nm (AID 1175); details: DCIP absorbance 600 nm, higher = more signal, called active from +8 up or from −8 down;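 also: recombinant parasite enzyme with a five histidine tag at its C terminus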
[5] = P. aeruginosa biofilm formation inhibitors, primary screen, strain PAO1, LB-PBS medium, absorbance 600 nm (AID 1176); details: P. aeruginosa PAO1 growth/biofilm, A600, 12 h; higher = more signal
[6] = S. cerevisiae RM11-1a growth modifiers, primary screen, strain RM11-1a, OD600, basal, 24 h (AID 1177); details: OD600, 24 h, higher = more signal, called active from +8 up or from −8 down;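 also: cultures grown under basal conditions with no added stressor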
[7] = E. coli acrAB mutant growth effects, primary screen, E. coli filamentation inducers, strain DRC39, OD650, 24 h (AID 1178); details: higher = more signal, called active from +8 up or from −8 down;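 also: growth measured as culture turbidity by optical density at 650 nm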
[8] = E. coli acrAB mutant growth effects, primary screen, E. coli filamentation inducers, strain DRC39, OD650, 48 h (AID 1179);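 also: screen aims at cell division blockers that make cells filament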; details: E. coli DRC39 delta-acrAB growth, higher = more signal, called active from +8 up or from −8 down
[9] = RPMI8226 myeloma cell viability, profiling panel, resazurin fluorescence, basal, 24 h, PK04 Diversity Set (AID 1180); details: higher = more signal;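 also: RPMI8826 multiple myeloma cell line at 5000 cells per well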
[10] = target: E3 ubiquitin-protein ligase XIAP (Homo sapiens) (UniProt P98170); assay: XIAP binders, primary screen, biophysical, small-molecule microarray, fluorescence 635 nm (AID 1181); details: small-molecule microarray binding, higher = more signal;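 also: score merges 667 nm emission and signal to noise over triplicate slides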
[11] = tested on: XIP peptide (Xip251-270) binding; assay: small-molecule binders of XIP peptide, primary screen, biochemical, small-molecule microarray, fluorescence 635/667 nm, 0.1 µg/mL protein (AID 1182); details: fluorescent protein binding, 635 nm, higher = more signal, called active from +8 up or from −8 down
[12] = tested on: XIP peptide (Xip251-270); assay: small-molecule binders of XIP peptide, primary screen, biochemical, small-molecule microarray, fluorescence 635/667 nm, 0.5 µg/mL protein (AID 1183); details: small-molecule microarray binding, fluorescence 635 nm; higher = more signal
[13] = Plasmodium falciparum growth inhibition, primary screen, strain 3D7, DAPI fluorescence, 100 nL (AID 1184);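 also: parasites grown inside human red blood cells in medium with human serum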; details: P. falciparum 3D7 growth, 3 d, higher = more signal
[14] = target: Homeobox protein Hox-A13 (Mus musculus) (UniProt Q62424); assay: inhibitors of HoxA13-DNA binding, primary screen, biochemical, fluorescence polarization, labeled oligonucleotide (AID 1185); details: 15 min, higher = more signal, called active from +8 up or from −8 down
[15] = inhibitors of hydroxyurea-induced Chk1 phosphorylation, primary screen, imaging, HeLa, phospho-Chk1 antibody, percent positive cells (AID 1186); details: hydroxyurea-induced phospho-Chk1 immunofluorescence imaging, higher = more signal
[16] = inhibitors of hydroxyurea-induced Chk1 phosphorylation, primary screen, imaging, HeLa, phospho-Chk1 nuclear intensity (AID 1187); details: hydroxyurea-induced phospho-Chk1 immunofluorescence imaging, higher = more signal

Chain of E3 ubiquitin-protein ligase XIAP (Homo sapiens) (P98170 whole entry, looked up): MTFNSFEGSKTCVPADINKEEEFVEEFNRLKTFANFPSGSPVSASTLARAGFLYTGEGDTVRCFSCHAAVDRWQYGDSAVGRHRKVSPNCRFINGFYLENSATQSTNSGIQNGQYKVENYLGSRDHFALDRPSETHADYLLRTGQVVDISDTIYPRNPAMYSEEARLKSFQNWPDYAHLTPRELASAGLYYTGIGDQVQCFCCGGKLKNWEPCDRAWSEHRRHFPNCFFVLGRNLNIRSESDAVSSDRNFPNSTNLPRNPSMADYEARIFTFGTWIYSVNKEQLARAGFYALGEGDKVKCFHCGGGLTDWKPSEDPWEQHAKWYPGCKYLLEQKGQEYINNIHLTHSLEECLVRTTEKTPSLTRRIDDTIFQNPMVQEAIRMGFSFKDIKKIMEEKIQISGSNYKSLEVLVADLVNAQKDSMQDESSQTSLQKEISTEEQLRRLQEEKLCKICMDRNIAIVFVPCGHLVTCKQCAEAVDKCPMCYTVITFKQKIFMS
Chain of Homeobox protein Hox-A13 (Mus musculus) (Q62424 whole entry, looked up): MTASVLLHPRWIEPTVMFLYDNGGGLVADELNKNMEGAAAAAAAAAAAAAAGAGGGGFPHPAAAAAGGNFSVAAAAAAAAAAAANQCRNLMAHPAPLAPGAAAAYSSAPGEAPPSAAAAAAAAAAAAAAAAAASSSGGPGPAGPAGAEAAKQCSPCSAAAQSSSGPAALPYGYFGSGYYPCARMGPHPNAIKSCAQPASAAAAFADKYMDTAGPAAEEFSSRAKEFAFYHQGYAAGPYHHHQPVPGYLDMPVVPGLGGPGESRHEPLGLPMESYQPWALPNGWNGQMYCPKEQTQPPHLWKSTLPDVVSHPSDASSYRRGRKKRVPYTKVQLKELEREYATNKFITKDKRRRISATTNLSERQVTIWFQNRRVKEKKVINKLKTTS
Chain of Dihydroorotate dehydrogenase (quinone), mitochondrial (Plasmodium falciparum (isolate 3D7)) (Q08210 whole entry, looked up): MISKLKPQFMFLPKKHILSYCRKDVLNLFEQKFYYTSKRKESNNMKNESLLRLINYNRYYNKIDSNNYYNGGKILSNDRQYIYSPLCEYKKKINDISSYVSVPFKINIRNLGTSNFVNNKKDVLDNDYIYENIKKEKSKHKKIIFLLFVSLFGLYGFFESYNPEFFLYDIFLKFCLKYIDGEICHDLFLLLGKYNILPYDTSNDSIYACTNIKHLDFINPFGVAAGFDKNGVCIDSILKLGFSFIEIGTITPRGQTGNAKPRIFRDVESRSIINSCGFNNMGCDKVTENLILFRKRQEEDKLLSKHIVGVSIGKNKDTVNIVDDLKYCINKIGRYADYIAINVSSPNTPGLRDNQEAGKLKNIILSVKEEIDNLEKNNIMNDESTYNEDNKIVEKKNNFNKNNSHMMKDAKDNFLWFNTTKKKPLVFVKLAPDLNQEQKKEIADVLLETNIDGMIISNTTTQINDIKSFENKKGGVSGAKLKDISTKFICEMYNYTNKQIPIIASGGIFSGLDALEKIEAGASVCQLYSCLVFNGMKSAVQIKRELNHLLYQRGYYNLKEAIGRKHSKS

Structure (SMILES)	z-score [1]	z-score [2]	z-score [3]	composite z-score [4]	z-score [5]	z-score [6]	z-score [7]	z-score [8]	z-score [9]	composite z-score [10]	composite z-score [11]	composite z-score [12]	z-score [13]	z-score [14]	z-score [15]	z-score [16]
COC(=O)[C@@]1(Cc2ccc(F)cc2)[C@H]2c3cc(C(=O)N4CCCC4)n(Cc4ccc(S(C)(=O)=O)cc4)c3C[C@H]2CN1C(=O)c1ccccc1	-0.608	1.01 (inactive)	-1.03 (inactive)	-0.159 (inactive)	1.09 (inactive)	0.458 (inactive)	-1.12 (inactive)	-0.704 (inactive)	-0.948	0.261	0.845 (inactive)	0.116	-1.46	-4.4 (inactive)	0.396 (inactive)	0.172 (inactive)
CN(C)CCCCCCNC(=O)[C@H]1C[C@H]2C(=O)N[C@@H](CCCCN)C(=O)N2[C@H]1c1cccc(OCCO)c1	-0.0616	-1.69 (inactive)	-0.0889 (inactive)	-0.692 (inactive)	0.0346 (inactive)	-0.533 (inactive)	0.422 (inactive)	-0.02 (inactive)	-0.614	2.02	0.867 (inactive)	0.727	1.05	-2.01 (inactive)	-0.198 (inactive)	-0.0886 (inactive)
COc1ccc(C#Cc2ccc3c(c2)[C@]2(C(=O)N3)[C@H](C(=O)Nc3nc4ccccc4s3)[C@H]3C(=O)O[C@H](c4ccccc4)[C@H](c4ccccc4)N3[C@@H]2c2ccc(O)cc2)cc1	1.2	0.0338 (inactive)	0.283 (inactive)	-2.08 (inactive)	0.145 (inactive)	1.15 (inactive)	0.237 (inactive)	-0.0528 (inactive)	0.338	0.065	0.0642 (inactive)	0.73	-0.435	-0.717 (inactive)	-0.0599 (inactive)	-0.17 (inactive)
O=C1C[C@@](C(=O)NCCN2CCOCC2)(c2ccc([N+](=O)[O-])cc2)[C@@H](c2ccc(CO)cc2)N1CC12CC3CC(CC(C3)C1)C2	-2.48	-11.2 (active)	-3.17 (inactive)	-0.601 (inactive)	0.733 (inactive)	1.77 (inactive)	-0.924 (inactive)	-1.66 (inactive)	-3.82	-0.182	1.28 (inactive)	0.795	-1.29	-4.58 (inactive)	-0.489 (inactive)	-0.649 (inactive)
COCCOC(=O)N1C(=O)[C@@]2(c3cc(C#Cc4ccc(OC)cc4)ccc31)[C@H](c1ccccc1OCCO)N1[C@H](c3ccccc3)[C@H](c3ccccc3)OC(=O)[C@H]1[C@@H]2C(=O)NC[C@H](O)c1ccccc1	0.48	2.55 (inactive)	-0.444 (inactive)	-1.22 (inactive)	3.27 (inactive)	3.17 (inactive)	0.418 (inactive)	0.127 (inactive)	-0.82	-0.0421	0.159 (inactive)	0.815	-1.8	-1.34 (inactive)	-0.203 (inactive)	-0.29 (inactive)
O=C1c2ccccc2[C@](Cc2ccccc2I)(C(=O)NCCN2CCOCC2)[C@H](c2ccc(CO)cc2)N1Cc1ccccc1Cl	-0.322	-0.935 (inactive)	0.618 (inactive)	-0.0768 (inactive)	0.916 (inactive)	-0.0576 (inactive)	0.768 (inactive)	-0.108 (inactive)	0.304	-0.102	1.08 (inactive)	0.862	-1.47	-4.29 (inactive)	-0.206 (inactive)	-0.183 (inactive)
NCCCCCNC(=O)[C@@H]1C[C@@H]2C(=O)N[C@@H](Cc3ccccc3)C(=O)N2[C@@H]1c1ccc(O)cc1	-1.74	-0.576 (inactive)	-0.0591 (inactive)	-0.0741 (inactive)	1.07 (inactive)	-0.56 (inactive)	-0.598 (inactive)	-0.384 (inactive)	0.15	0.013	0.632 (inactive)	0.549	1.35	-1.87 (inactive)	0.296 (inactive)	0.204 (inactive)
CC(C)C[C@@H]1NC(=O)[C@H](C(C)C)NC(=O)[C@@]23C(=O)N[C@@H](Cc4ccccc4)C2[C@H](C)[C@@]2(C)O[C@H]2C3/C=C/CC/C=C/CNC1=O (some centres undefined)	0.233	-0.399 (inactive)	-0.0691 (inactive)	-0.313 (inactive)	0.956 (inactive)	0.388 (inactive)	1.04 (inactive)	0.408 (inactive)	0.628	-0.243	0.758 (inactive)	0.607	-1.4	-6.99 (inactive)	0.0132 (inactive)	0.432 (inactive)
OCCCC1=CC(c2cccs2)N(Cc2cc3c(cc2Br)OCO3)CC1 (centres undefined)	-0.429	-2.09 (inactive)	-0.643 (inactive)	-0.966 (inactive)	0.531 (inactive)	-0.174 (inactive)	-0.341 (inactive)	-0.681 (inactive)	-0.829	0.019	0.412 (inactive)	0.435	-1.82	-2.36 (inactive)	0.32 (inactive)	0.998 (inactive)
CCCC[C@H]1OB(O)C[C@H]2C1=C(COC)Cn1c(=O)n(-c3ccccc3)c(=O)n12	-0.248	-0.607 (inactive)	-0.228 (inactive)	-0.485 (inactive)	0.0937 (inactive)	0.523 (inactive)	0.451 (inactive)	0.452 (inactive)	-0.214	-0.053	0.81 (inactive)	-0.305	-1.29	-2.41 (inactive)	-0.503 (inactive)	-0.639 (inactive)
COC(=O)[C@@]1(Cc2ccc(OC)cc2)[C@H]2c3cc(C(=O)N4CCCC4)n(Cc4ccc(C)c(F)c4F)c3C[C@H]2CN1C(=O)c1ccccc1	0.273	1.9 (inactive)	-1.4 (inactive)	0.104 (inactive)	-0.843 (inactive)	1.41 (inactive)	0.35 (inactive)	-0.237 (inactive)	-1.59	0.0683	0.128 (inactive)	0.715	-1.12	-0.498 (inactive)	-0.0213 (inactive)	-0.423 (inactive)
CCOC(=O)C[C@H]1[C@H](OC(=O)c2ccc(C(=O)c3ccccc3)cc2)[C@@H](NC(=O)CC(C)C)c2cc(OCCCO)ccc2N1C(=O)c1ccc2ccccc2n1	0.85	1.1 (inactive)	-0.469 (inactive)	-0.888 (inactive)	0.453 (inactive)	0.8 (inactive)	-0.0708 (inactive)	0.648 (inactive)	-0.0956	-0.102	1.24 (inactive)	0.642	-0.057	-2.72 (inactive)	-0.776 (inactive)	-0.687 (inactive)
NC(=O)NCC#Cc1ccc2c(c1)[C@]1(C(=O)N2)[C@H](c2ccc(O)cc2)N2[C@H](c3ccccc3)[C@H](c3ccccc3)OC(=O)[C@H]2[C@@H]1C(=O)O	0.587	0.453 (inactive)	0.277 (inactive)	-0.268 (inactive)	0.237 (inactive)	0.726 (inactive)	-0.338 (inactive)	-0.176 (inactive)	0.772	0.0975	-0.211 (inactive)	0.157	0.431	-5.27 (inactive)	0.123 (inactive)	0.094 (inactive)
CO[C@H]1O[C@H](CO)[C@@H](OC(=O)Nc2ccc(Oc3ccccc3)cc2)[C@H](OC(=O)Nc2ccc3c(c2)OCO3)[C@H]1OC(=O)Nc1ccc2c(c1)OCO2	-0.692	0.759 (inactive)	0.0487 (inactive)	-0.227 (inactive)	2.07 (inactive)	1.11 (inactive)	1.65 (inactive)	0.0431 (inactive)	0.404	-0.0795	0.69 (inactive)	0.891	-2.33	-5.25 (inactive)	-0.334 (inactive)	-0.152 (inactive)
CN(C)C(=O)[C@@]1(CCS(=O)(=O)c2ccccc2)COC(c2ccc(OCCCO)cc2)=N1	-0.837	1.14 (inactive)	-2.38 (inactive)	0.989 (inactive)	1.03 (inactive)	1.08 (inactive)	0.73 (inactive)	0.56 (inactive)	-2.08	-0.0502	0.551 (inactive)	0.299	-0.697	-5.72 (inactive)	-0.0692 (inactive)	-0.023 (inactive)
COCCOC(=O)N1C(=O)[C@@]2(c3cc(C#CCC(C(=O)OC)C(=O)OC)ccc31)[C@H](c1ccccc1OCCO)N1[C@H](c3ccccc3)[C@H](c3ccccc3)OC(=O)[C@H]1[C@@H]2C(=O)N1CCN(c2ncccn2)CC1	0.326	2.4 (inactive)	1.04 (inactive)	-0.388 (inactive)	3.18 (inactive)	3.19 (inactive)	0.862 (inactive)	0.519 (inactive)	-0.83	-0.0095	0.311 (inactive)	0.62	-2.25	0.271 (inactive)	-0.225 (inactive)	-0.236 (inactive)
COC(=O)c1c(CC[C@@H](CO)NC(=O)NCCn2cc(C3(O)CCCC3)nn2)oc(C(C)=O)c1C(=O)OC	-0.777	-0.394 (inactive)	-0.691 (inactive)	-0.35 (inactive)	0.173 (inactive)	-0.77 (inactive)	-0.426 (inactive)	-0.828 (inactive)	-0.581	-0.0343	0.333 (inactive)	-0.0213	-0.72	-1.9 (inactive)	0.0528 (inactive)	-0.0849 (inactive)
COc1cc(C(O)C2C=CC3C(=O)NC(=O)C3N2Nc2ccccn2)cc(OC)c1OC (centres undefined)	-0.927	0.979 (inactive)	-1.57 (inactive)	1.14 (inactive)	1.16 (inactive)	0.228 (inactive)	-1.24 (inactive)	-0.397 (inactive)	-2.04	-0.031	-0.0962 (inactive)	0.405	1.26	-2.19 (inactive)	0.209 (inactive)	0.228 (inactive)
CC(C)N1C(=O)[C@@]2(Cc3ccccc31)c1ccccc1C(=O)N(Cc1ccccc1Cl)[C@H]2c1ccc(CO)cc1	1.07	-1.87 (inactive)	0.845 (inactive)	-4.26 (inactive)	0.31 (inactive)	-1.6 (inactive)	0.344 (inactive)	0.659 (inactive)	1.32	0.257	-0.26 (inactive)	0.388	-0.113	-0.978 (inactive)	-0.339 (inactive)	-0.458 (inactive)
